Measured values taken from the supplement of paper PMC3334620.
Whole data set: some 33,000 sequences, median “E-score (-0.5 to 0.5)” near -0.012, cut for the highest 2% near 0.27. What follows is part of a selection rich in the highest values, with near analogues and random picks from the rest.

Target: T1, Vhr1 (UniProt P40522)
T1 sequence: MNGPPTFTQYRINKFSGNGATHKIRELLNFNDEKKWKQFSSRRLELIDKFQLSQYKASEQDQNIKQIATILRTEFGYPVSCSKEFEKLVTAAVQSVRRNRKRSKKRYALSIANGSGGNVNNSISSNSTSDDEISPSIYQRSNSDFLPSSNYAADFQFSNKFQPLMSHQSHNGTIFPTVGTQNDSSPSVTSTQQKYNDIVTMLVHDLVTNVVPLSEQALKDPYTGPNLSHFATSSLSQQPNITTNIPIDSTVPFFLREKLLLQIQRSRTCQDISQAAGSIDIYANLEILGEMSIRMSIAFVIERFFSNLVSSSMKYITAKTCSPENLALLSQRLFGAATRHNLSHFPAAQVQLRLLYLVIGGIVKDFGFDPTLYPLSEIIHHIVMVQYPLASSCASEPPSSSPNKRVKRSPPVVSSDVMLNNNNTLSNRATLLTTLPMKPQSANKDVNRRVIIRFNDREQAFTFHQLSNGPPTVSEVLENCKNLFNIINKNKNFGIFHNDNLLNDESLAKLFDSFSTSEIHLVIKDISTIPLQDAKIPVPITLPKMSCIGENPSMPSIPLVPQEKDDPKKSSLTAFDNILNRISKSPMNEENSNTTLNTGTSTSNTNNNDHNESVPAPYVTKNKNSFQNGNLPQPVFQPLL
Assay: PBM E-score (8-mer binding enrichment) (E-score (-0.5 to 0.5)); higher = stronger / more preferred TF binding
Details: protein concentration: 200 nM; construct: GST-full length
Outline: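 The E-score, a modified Wilcoxon-Mann-Whitney statistic, was computed by the Universal PBM Analysis Suite for every ungapped eight-base word pooled with its reverse complement. Scans behind it were normalised with masliner after bound GST-tagged yeast transcription factors were detected with fluorescent anti-GST. The proteins, at about 100-200 nM, had been applied to universal all-10-mer Agilent arrays made double-stranded by primer extension.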

Sequence	PBM E-score
ATAATACA	0.277
GAACAATC	-0.0437
ACCTTACT	-0.129
GCAGATTA	0.0608
AGGGTGGC	0.173
GAAGATAA	-0.0175
GACATCAC	0.0237
CACTGATA	0.0775
ACAGCGAT	-0.04
GTGACCCA	0.267
ATCGTGAC	0.113
ACACACTG	0.163
ACCATTAT	0.169
ATTATACC	0.112
TCCATGAA	0.123
AATCACCA	0.33
ACCATGAA	0.276
ATAGGGGC	-0.0513
ACTCATAA	0.164
GATTCTCA	0.078
ATAGGAGA	-0.00333
CAATCGTA	-0.029
GTAATCAC	0.198
CGACTAAA	0.0758
ATGGGTGA	0.322
AGCGGCTC	-0.0971

Sequence	PBM E-score
TAGTAGAA	-0.199
ACGATTGA	0.0265
ACCTTCTG	0.167
GAGTCGCC	0.424
ATTCATAG	0.0981
GGGACTCA	0.261
ATCTGATC	0.085
CCCACCCG	0.382
GCTCAGTA	-0.0102
AAGTAACA	0.0225
ATGATTAG	0.317
CCGTTTAG	-0.0628
ATGGAGTC	0.433
GGGCGTGA	0.297
CTTTAACC	-0.127
CACTTGAA	-0.042
ATATATCA	0.0989
CACATGAC	0.272
AAGAAGCT	-0.191
GATTCAGA	0.305
TAGAGTAA	-0.082
GTGTGCGA	0.0262
AACACACT	0.205
AGTCGCAG	0.24
GCTTAGGA	-0.0935
ATTCATGC	0.21

Sequence	PBM E-score
AGCCAGTA	0.133
ATTGCCCA	-0.113
CACCATGA	0.143
CACGAATC	0.288
ACGCTCCT	-0.065
AATCACAA	0.187
ATCCATCC	0.156
ACATCGCG	0.183
GCAATCGA	-0.0515
GGTGACGA	0.113
GTTGCCTA	-0.162
ACTTGCTC	-0.057
CATCACCC	0.103
CCCCGCGG	0.0864
CACAACGC	0.134
CGACTACG	0.188
AGTCACAG	0.425
ATGAATCC	0.0842
AGGACTCA	0.376
CACTCCAC	0.0458
CGTCACTA	0.0865
GATTGGCA	-0.056
AATCAGAC	0.201
CACACACA	0.276
ATGCAGTG	0.276
AGAATACT	0.0167

Sequence	PBM E-score
CCAGGGAG	0.09
CTATGAAC	0.107
GCGAACAC	-0.0481
GTAGTCAC	0.441
ATAATCAA	0.0618
CCAGCCAA	-0.119
GAAGGGTA	0.0935
CATGTAGA	0.00603
CGAGATTA	0.0687
GTGGGTCA	0.365
CAGATTAG	-0.0795
CCCCATGA	0.0682
AAAGATTT	-0.134
AGTCGCCC	0.346
CCTCACCA	-0.00516
ACAGTCAT	0.318
ATGACCAC	0.176
CGTATGAC	0.142
GACTAAGA	0.0912
AACTAAAT	-0.0313
ACCCACTC	0.282
GGTCTGAC	0.226
GTTCACTA	-0.133
CTTGAGTC	0.333
CAGAGTCG	0.328
AGAGACTC	0.222

Sequence	PBM E-score
GCGGTAGC	0.0852
AGTCACTG	0.384
CACCCGCG	0.218
ACCGCGGG	0.312
CCTCATAC	-0.119
AGTTGGAT	0.127
CCTCGGAG	0.00615
CATTAGTC	0.257
ATCATCAG	0.0874
GTTAATCA	0.296
CCTGAGCC	0.115
TCTCATCA	-0.131
CGGCTACA	0.153
TACTCGCA	0.263
CTAGTGGA	-0.162
GACCCAGA	0.0388
CCGCCCCA	0.349
CTCAGTGA	0.111
AATAGGCA	0.0547
AGACTCGC	0.136
AGGCATCG	-0.22
ACTTCTTC	-0.00857
AACTGATC	0.157
GGCGGGCA	0.198
AGCTGCCT	-0.219
ACGATTGC	0.0187

Sequence	PBM E-score
ACCACATC	0.276
AACCCCTA	-0.0392
CAGGAGTC	0.373
ACTATATA	0.274
CACCCACC	0.317
CGTAATCA	0.273
GAACTATA	0.222
GTGCTTAA	-0.136
ATAGGGCG	-0.0674
AGAATCAA	0.0929
ATCACATA	0.19
GCTGGCGA	-0.0575
GCCGCCCA	0.128
GTTGACTA	0.261
ACGGTAGT	0.125
CAGTCAGG	0.175
ACTACTAA	0.0623
AACTGGCT	-0.204
GATACACC	0.197
GCCACACC	0.134
AAACCACG	-0.079
GACTGGCA	-0.0149
ACCCACCA	0.296
ATACTACG	-0.0642
ATACATAA	0.135
AGTGACCG	-0.117

Sequence	PBM E-score
GAGACTCC	0.286
CCTGTGGA	-0.166
GCCATGAA	0.0605
CCAATCAC	0.179
CTGGCAAG	-0.21
GGGATTTA	-0.29
GCGCGCGC	0.379
ATCACACG	0.102
AGTCACCA	0.426
ATAGCGTA	-0.0276
ACTATGAA	0.0955
CAATCTAA	-0.13
GACTATGC	0.233
AGTCAGGA	0.355
CACAGACA	0.0563
CCACCTGG	-0.0837
GCGAGACC	-0.049
TCTAGTCA	0.218
CAAAGCCG	-0.295
AGTACTCA	0.171
GCAGTCAC	0.353
